24 compounds from PubChem BioAssay (Tox21) can be followed below.

Assay [1] in a line: qHTS assay to identify small molecule antagonists of the estrogen receptor alpha (ER-alpha) signaling pathway using the BG1 cell line in the presence of 0.1 nM 17-beta-estradiol - cell viability counter screen (AID 1259241). Also: nearly all actives have a fitted effect of over 40% in size. Also: potency is read from the fitted curve at half-maximal effect. In a few lines:
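CellTiter-Fluor read (30 min, 37C) on ER-alpha/ERE-luc VM7Luc4E2 cells; 22 hr compound treatment; agonist 0.1 nM E2 final; same-well multiplex.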
Background: qHTS replaces the single test concentration by a dilution series.

A short description of assay [2]: qHTS assay to identify small molecule antagonists of the androgen receptor (AR) signaling pathway using the MDA cell line in the presence of 0.5 nM R1881 - cell viability counter screen (AID 1259242). Also: nearly all actives have a fitted effect of over 45% in size. Also: potency is read from the fitted curve at half-maximal effect. Put shortly:
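Fluorescence from CellTiter-Fluor, which reports protease activity of live cells, was read 30 min after reagent addition to MDA-kb2 cells that had been incubated 16 hr with compound and 0.5 nM R1881.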

In assay [3] the target is Androgen receptor (Homo sapiens) (UniProt P10275). Briefly: qHTS assay to identify small molecule antagonists of the androgen receptor (AR) signaling pathway using the MDA cell line in the presence of 0.5 nM R1881 (AID 1259243). Also: nearly all actives have a fitted effect of over 50% in size. Also: potency is read from the fitted curve at half-maximal effect. Put shortly:
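Inhibition of R1881 (0.5 nM final) induced reporter signal was measured in human MDA-kb2 cells; note the MMTV promoter also responds to GR. Exposure lasted 16 hr at 37C.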

The target of assay [4] is Estrogen receptor (Homo sapiens) (UniProt P03372). The assay can be described thus: qHTS assay to identify small molecule antagonists of the estrogen receptor alpha (ER-alpha) signaling pathway using the BG1 cell line in the presence of 0.1 nM 17-beta-estradiol (AID 1259244). Also: nearly all actives have a fitted effect of over 50% in size. Also: potency is read from the fitted curve at half-maximal effect. In a few lines:
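Quantitative high-throughput screen in VM7Luc4E2 cells: compound plus 0.1 nM E2 (final), 22 h, 37C, 5% CO2; ONE-Glo added, 30 min room temperature, luminescence measured.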

A short description of assay [5]: qHTS assay to identify small molecule HDAC inhibitors - cell viability counter screen (AID 1259365). Also: nearly all actives have a fitted effect of over 50% in size. Also: potency is read from the fitted curve at half-maximal effect. In a few lines:
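To flag cytotoxic hits, 1,500 wild-type HCT-116 cells per well, plated the day before, receive test compounds for 2hr at 37 C before CellTiter-Glo reagent and a luminescence read.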

Assay [6] in a line: qHTS assay to identify small molecule agonists of the sonic hedgehog signaling (Shh) pathway - cell viability counter screen (AID 1259366). Also: nearly all actives have a fitted effect of over 50% in size. Also: potency is read from the fitted curve at half-maximal effect. In a few lines: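 Fluorescence from CellTiter-Fluor reports live cells in this counter screen. NIH/3T3-derived Gli1-Luc reporter cells receive test compounds for 24hr at 37C; reagent goes in at 23hr.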
Assay [7] can be described thus: qHTS assay to identify small molecule antagonists of the sonic hedgehog signaling (Shh) pathway - cell viability counter screen (AID 1259367). Also: nearly all actives have a fitted effect of over 55% in size. Also: potency is read from the fitted curve at half-maximal effect. In a few lines: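 Seed 3T3 Gli1-Luc cells at 2,000 per well; incubate 4 hr; add compound in DMSO, then conditioned medium; incubate at 37C with 5% CO2; add CellTiter-Fluor after 23 hr; read fluorescence 1 hr later.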
A short description of assay [8]: qHTS assay to identify small molecule agonists of the sonic hedgehog signaling (Shh) pathway (AID 1259368; calls by dose curve;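 also: NIH/3T3-derived 3T3Gli1-Luc cells carrying a stable Gli1-driven firefly luciferase reporter; series mostly up to about 92 µM; nearly all actives have a fitted effect of over 15% in size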). Put shortly:
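Luminescent signal was taken as a measure of Gli1-controlled luciferase expression in stably transfected NIH/3T3-derived cells that had been treated for 24 hr with compounds delivered in DMSO.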

Assay [9] is described as follows: qHTS assay to identify small molecule HDAC inhibitors (AID 1259364). Also: nearly all actives have a fitted effect of over 45% in size. Also: potency is read from the fitted curve at half-maximal effect. Put shortly:
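Endogenous HDAC class I/II activity was measured in wild-type HCT-116 cells by HDAC-Glo luminescence after 2 h compound treatment.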

Assay [10] can be described thus: qHTS assay to identify small molecule phospholipidosis (PLD) inducers (AID 1259344; active = well fitted curve in the direction sought with a large enough effect; an effect the other way counts as inactive or inconclusive). Put shortly: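 Quantitative HTS in HepG2: compound plus LipidTOX Red dye for 24 h, paraformaldehyde fixation with Hoechst 33342, widefield high-content imaging; amiodarone as positive and DMSO as negative control.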

Each structure is given as a SMILES string. “And” between values parts separate entries of the source, which are not always exact repeats. Identical values can stand only once. A number with no mark means an inactive call. Results filed as inconclusive are left out. The source made the active and inactive calls. Unless noted, calls follow the shape of the dose curve; as a rule, active = well fitted curve in the direction sought with a large enough effect in the repeat runs; inconclusive = weak or mixed curves; inactive = no such curve, though single readings can be large; an effect the other way counts as inactive or inconclusive.

Chain of Androgen receptor (Homo sapiens) (P10275 whole entry, looked up): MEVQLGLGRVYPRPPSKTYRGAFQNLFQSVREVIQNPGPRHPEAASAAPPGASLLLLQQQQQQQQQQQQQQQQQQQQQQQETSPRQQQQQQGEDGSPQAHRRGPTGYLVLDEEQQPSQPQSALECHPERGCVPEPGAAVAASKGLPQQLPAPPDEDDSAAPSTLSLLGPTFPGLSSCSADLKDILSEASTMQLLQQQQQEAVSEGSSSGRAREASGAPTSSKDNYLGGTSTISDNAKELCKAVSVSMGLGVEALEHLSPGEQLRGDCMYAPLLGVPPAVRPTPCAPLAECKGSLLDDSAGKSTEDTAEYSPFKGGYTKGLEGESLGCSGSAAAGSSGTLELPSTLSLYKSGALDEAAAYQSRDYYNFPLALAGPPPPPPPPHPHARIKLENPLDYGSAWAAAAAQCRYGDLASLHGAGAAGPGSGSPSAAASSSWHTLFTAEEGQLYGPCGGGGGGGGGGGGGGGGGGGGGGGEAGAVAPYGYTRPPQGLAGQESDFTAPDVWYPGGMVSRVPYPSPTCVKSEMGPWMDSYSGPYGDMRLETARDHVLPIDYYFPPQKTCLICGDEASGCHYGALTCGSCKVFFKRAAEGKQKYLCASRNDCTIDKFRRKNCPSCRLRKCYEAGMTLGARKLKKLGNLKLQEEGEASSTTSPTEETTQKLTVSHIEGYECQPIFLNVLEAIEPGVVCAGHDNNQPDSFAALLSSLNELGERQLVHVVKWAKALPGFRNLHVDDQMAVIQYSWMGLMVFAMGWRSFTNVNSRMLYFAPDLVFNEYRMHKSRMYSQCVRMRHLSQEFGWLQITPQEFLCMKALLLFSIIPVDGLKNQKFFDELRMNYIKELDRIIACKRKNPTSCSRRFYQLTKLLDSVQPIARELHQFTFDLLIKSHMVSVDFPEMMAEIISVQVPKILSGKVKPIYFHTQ
Chain of Estrogen receptor (Homo sapiens) (P03372 whole entry, looked up): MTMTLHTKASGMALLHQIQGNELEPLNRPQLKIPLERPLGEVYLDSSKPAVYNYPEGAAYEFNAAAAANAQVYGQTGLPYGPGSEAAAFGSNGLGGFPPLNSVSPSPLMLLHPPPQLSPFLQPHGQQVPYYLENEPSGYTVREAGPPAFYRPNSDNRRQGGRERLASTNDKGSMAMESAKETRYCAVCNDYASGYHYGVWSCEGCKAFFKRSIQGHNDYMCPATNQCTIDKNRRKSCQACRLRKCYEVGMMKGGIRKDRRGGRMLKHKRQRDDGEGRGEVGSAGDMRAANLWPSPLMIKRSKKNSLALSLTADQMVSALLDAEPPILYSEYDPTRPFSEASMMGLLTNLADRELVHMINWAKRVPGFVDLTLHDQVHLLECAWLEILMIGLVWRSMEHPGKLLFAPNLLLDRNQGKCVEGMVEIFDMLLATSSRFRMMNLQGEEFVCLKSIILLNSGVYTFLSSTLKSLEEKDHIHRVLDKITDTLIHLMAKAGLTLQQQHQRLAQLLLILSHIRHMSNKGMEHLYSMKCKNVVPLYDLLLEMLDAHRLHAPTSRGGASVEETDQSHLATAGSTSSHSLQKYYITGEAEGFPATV

In the case of `O=C(/C=C/c1ccccc1)OCCc1ccccc1`, the Potency result in assay [1], in assay [2], in assay [3], in assay [4], in assay [5] and in assay [6] was “inactive” in each case. Besides, the Potency result in assay [7] and in [8] was “inactive” each time.
Take `C/C=C/C=C/C=O`: the Potency result in [1], in assay [2], in assay [3], in assay [4], in assay [9] and in assay [5] was “inactive” each time. The Potency entry in assay [6], in assay [7] and in [8] was “inactive” in each case.
With `COC(=O)[C@H]1[C@H]2C[C@@H]3c4[nH]c5cc(OC)ccc5c4CCN3C[C@H]2C[C@@H](OC(=O)/C=C/c2ccc(O)c(OC)c2)[C@@H]1OC`, the Potency entry in assay [1], in assay [2], in assay [3], in assay [4], in assay [9] and in assay [5] was “inactive” in each case. In addition, the Potency result in [6], in assay [7] and in [8] was “inactive” throughout.
Turning to `CC(CN(C)C)C(C)(O)Cc1ccc(Cl)cc1` (stereo not given), the Potency entry in [1], in [2], in [3], in assay [4], in [10] and in [9] was “inactive” throughout. Moreover, the Potency result in [5], in assay [6], in [7] and in assay [8] was “inactive” in each case.
On to `CCCCCC[C@@H](O)C/C=C\CCCCCCCC(=O)OCC(O)CO` (stereo not given in full), for which the Potency result in assay [1], in [2], in assay [3], in assay [4], in assay [9] and in assay [5] was “inactive” throughout. The Potency result in [6], in assay [7] and in [8] was “inactive” in each case.
With `C=C(C)[C@@H]1CCC2=CCC[C@@H](C)[C@]2(C)C1`, the Potency result in assay [1], in assay [2], in assay [4], in [9], in assay [5] and in assay [6] was “inactive” throughout. Also, the Potency entry in [7] and in assay [8] was “inactive” each time. Further, the Potency in [3] is 27.3 µM (active).
`CCN(CC)CCNC(=O)COc1ccc(OC)cc1`: the Potency entry in assay [1], in [2], in assay [4], in [10], in assay [9] and in assay [5] was “inactive” each time. Moreover, the Potency result in [6], in assay [7] and in [8] was “inactive” in each case.
As to `O=c1cc(-c2ccccc2)oc2ccc3ccccc3c12`, the Potency entry in [1], in [2], in assay [3], in assay [4], in [6] and in [7] was “inactive” throughout. Further, the Potency in [9] is 0.137 µM (active); in assay [5], 17.2 µM (active).
With `O=C1c2ccccc2C(=O)C1c1ccc(Br)cc1`, the Potency entry in assay [1], in assay [2], in assay [3], in assay [4], in assay [10] and in [5] was “inactive” in each case. The Potency result in [6], in assay [7] and in assay [8] was “inactive” each time. In assay [9], the Potency was 18.8 µM (active).
As for `C=CCc1ccccc1OCC(O)CNC(C)C` (stereo not given), the Potency entry in assay [1], in [2], in assay [3], in assay [10], in assay [9] and in [5] was “inactive” in each case. For the same compound, the Potency result in [6], in assay [7] and in [8] was “inactive” in each case.
As to `C[C@@H](O[C@H]1OCCN(Cc2n[nH]c(=O)[nH]2)[C@H]1c1ccc(F)cc1)c1cc(C(F)(F)F)cc(C(F)(F)F)c1`, the Potency entry in assay [1], in assay [2], in assay [9], in [5] and in [8] was “inactive” throughout. Besides, the Potency in assay [3] is 29.8 µM (active).
`CCC(=O)C1CC(C(C)C)CC=C1C` (stereo not given): the Potency entry in assay [1], in assay [2], in assay [3], in [4], in [9] and in assay [5] was “inactive” each time. The Potency entry in [6], in [7] and in assay [8] was “inactive” throughout.
With `O=C1NC(=O)c2cc([N+](=O)[O-])ccc21`, the Potency result in [1], in [2], in [3], in assay [4], in [9] and in assay [5] was “inactive” throughout. Moreover, the Potency result in assay [6], in assay [7] and in [8] was “inactive” throughout.
In the case of `O=C1Cc2cc(Cl)ccc2N1`, the Potency result in assay [1], in assay [2], in assay [3], in assay [9], in assay [5] and in [6] was “inactive” in each case. Besides, the Potency entry in assay [7] and in [8] was “inactive” in each case.
In the case of `CCC(=O)OC`, the Potency entry in assay [1], in [2], in assay [3], in assay [4], in [9] and in assay [5] was “inactive” in each case. Besides, the Potency result in [6], in assay [7] and in assay [8] was “inactive” throughout.
For the compound `C[C@@H]1CC(=O)NN=C1c1ccc(NN=C(C#N)C#N)cc1`, the Potency was 21.1 µM (active) and 15 µM (active) in [1]; 11.9 µM (active) in [2]; 21.1 µM (active) in assay [3]; 13.3 µM (active) in [6]; 13.3 µM (active) in assay [7]. Further, the Potency entry in assay [4], in assay [10], in assay [5] and in assay [8] was “inactive” each time.
Take `OC(CCN1CCCC1)(c1ccccc1)C1CCCCC1` (stereo not given): the Potency result in assay [1], in [2], in assay [3], in [10], in assay [9] and in [5] was “inactive” in each case. For the same compound, in assay [8], the Potency entry is “inactive”.
Take `OC1(c2ccccc2)CCNCC1`: the Potency entry in [1], in assay [2], in assay [3], in assay [9], in assay [5] and in [6] was “inactive” in each case. Besides, the Potency entry in assay [7] and in assay [8] was “inactive” in each case.
Take `Cc1cc(O)c(C)c(C)c1O`: the Potency result in [1], in assay [2], in assay [3], in [4], in assay [9] and in assay [5] was “inactive” throughout. Further, the Potency entry in assay [6], in [7] and in [8] was “inactive” each time.
Regarding `CCCCC(CC)CN` (stereo not given), the Potency entry in [1], in [2], in [3], in assay [4], in assay [9] and in [5] was “inactive” throughout. The Potency entry in assay [6], in [7] and in assay [8] was “inactive” throughout.
As for `O=C1Cc2ccccc2N1c1c(Cl)cccc1Cl`, the Potency result in assay [1], in assay [2], in [9], in [5], in assay [6] and in assay [7] was “inactive” throughout. Also, the Potency result in assay [8] is “inactive”. In addition, the values for the Potency in [3] and in assay [4] were 24.3 µM (active) and 61.1 µM (active), respectively.
Take `CO[C@]1(NC(=O)CSC(F)F)C(=O)N2C(C(=O)O)=C(CSc3nnnn3CCO)CO[C@H]21`: the Potency result in [1], in assay [2], in [4], in assay [10], in assay [9] and in assay [5] was “inactive” throughout. Also, the Potency entry in assay [6], in assay [7] and in assay [8] was “inactive” in each case.
Regarding `O=C(Cn1ccnc1[N+](=O)[O-])NCCO`, the Potency entry in [1], in assay [2], in [3], in assay [4], in [10] and in [9] was “inactive” each time. In addition, the Potency result in assay [5], in assay [6], in assay [7] and in assay [8] was “inactive” in each case.
Regarding `C[C@@H](O)[C@H]1C(=O)N2C(C(=O)O)=C([C@H]3CCCO3)S[C@H]12`, the Potency result in [1], in assay [2], in assay [3], in assay [4], in assay [10] and in assay [5] was “inactive” throughout. Also, the Potency result in [6], in assay [7] and in [8] was “inactive” each time.
